Data as given in the supplement of paper PMC13380429.
Unmarked numbers belong to inactive results.

System: Vero E6 infected with SARS-CoV-2
Experiment: inhibition of SARS-CoV-2 cytopathic effect; higher = more antiviral protection, active = above 15
Settings: 48 h

Row | SMILES | inhibition of SARS-CoV-2 cytopathic effect (1 nM) | inhibition of SARS-CoV-2 cytopathic effect (8.33 nM) | inhibition of SARS-CoV-2 cytopathic effect (100 nM) | inhibition of SARS-CoV-2 cytopathic effect (833.33 nM) | inhibition of SARS-CoV-2 cytopathic effect (10000 nM)
1 | O=C(O)C(=O)Nc1cccc(-c2nnn[nH]2)c1 [acitazanolast] | -1.24% | -0.89% | -0.76% | -1.09% | -0.46%
2 | CN1CCN(CCc2ccc(Cl)c(Cl)c2)CC1 | 0.05% | 3.18% | -0.38% | 0.92% | -1.14%
3 | CN1C[C@@H]2C[C@H]1CN2c1cc2c(cc1F)c(=O)c(C(=O)O)cn2C1CC1 [danofloxacin] | 0.88% | -1.78% | 0.43% | 2.27% | 6.15%
4 | Oc1cc2c(cc1O)C(c1ccccc1)CNCC2 (stereo not given) | 3.06% | 1.73% | 1.53% | 1.32% | 0.48%
5 | O=C(c1ccc(Cl)cc1)N(Cc1ccccc1)C1CCCCC1 | -1.58% | -1.87% | 1.24% | -0.21% | -2.35%
6 | COc1ccc(NC(=O)c2ccc(-c3ccc(-c4noc(C)n4)cc3C)cc2)cc1OCCN(C)C | -0.44% | -0.62% | -0.42% | -0.17% | 5.11%
7 | COc1ccccc1OCC(O)CNC(C)C (stereo not given) [moprolol] | -0.33% | -2.22% | -0.82% | -3.01% | -2.72%
8 | Cc1nccc2[nH]c(=O)ccc12 [medorinone] | -1.14% | -4.65% | 1.27% | -0.3% | -3.87%
9 | COc1ccc(CN(C(=O)[C@@H](N)Cc2c(C)cc(C(N)=O)cc2C)[C@@H](C)c2ncc(-c3ccccc3)[nH]2)cc1C(=O)O [eluxadoline] | 2.78% | 1.84% | 0.96% | 1.03% | 1.03%
10 | C=C1C(=O)O[C@@H]2[C@H]3C(C)=CC[C@@]34O[C@@]4(C)CC[C@@H]12 [arglabin] | -2.02% | 1.39% | -0.31% | -1.74% | 29.2% (active)
11 | Cn1cc(-c2ccc(F)c(C(F)(F)F)c2)nc1C1CCN(c2ncnc3[nH]ncc23)CC1 | 0.45% | -0.64% | -1.2% | -2.86% | -3.92%
12 | C[C@@H]1C[C@H]2[C@@H]3C[C@H](F)C4=CC(=O)C=C[C@]4(C)[C@@]3(F)[C@@H](O)C[C@]2(C)[C@@]1(O)C(=O)CO [flumethasone] | 0.24% | -0.72% | 1.45% | 0.62% | 0.56%
13 | Cc1cc(-c2nncc3c(C(C)(C)C)c(OCc4ncnn4C)nn23)no1 | 1.59% | -1.07% | 0.62% | -3.08% | -1.02%
14 | NCCc1c[nH]c2ccc(O)cc12 [serotonin] | -0.73% | -0.57% | 2.41% | 2.28% | 0.37%
15 | CCC(C)(C)C(=O)O[C@H]1C[C@@H](C)C=C2C=C[C@H](C)[C@H](CC[C@@H]3C[C@@H](O)CC(=O)O3)[C@H]21 [simvastatin] | -3.26% | 0.13% | -0.41% | -0.83% | 5.01%
16 | O=C(O)CCc1c[nH]c2ccccc12 | 0.05% | -0.38% | -1.18% | -0.72% | -0.06%
17 | O=C(CCCCCCNC(=O)c1cnc(N(c2ccccc2)c2ccccc2)nc1)NO | -0.34% | -1.04% | 2.13% | -4.05% | -10.5%
18 | C[C@H]1c2cccc(O)c2C(=O)C2=C(O)[C@]3(O)C(=O)C(C(N)=O)=C(O)[C@@H](N(C)C)[C@@H]3[C@@H](O)[C@@H]21 [doxycycline] | -1.68% | -0.605% | 0.42% | 0.08% | -0.76%
19 | N#Cc1ccc(-c2csc(NN=C3CCCC3)n2)cc1 [remodelin] | 0.9% | 1% | 1.18% | 0.48% | 0.34%
20 | COc1ccc(-c2cc(=O)c3c(O)cc(O)cc3o2)cc1O [diosmetin] | -0.61% | -0.9% | -1.66% | -3.02% | 2.95%

Row | SMILES | inhibition of SARS-CoV-2 cytopathic effect (1 nM) | inhibition of SARS-CoV-2 cytopathic effect (8.33 nM) | inhibition of SARS-CoV-2 cytopathic effect (100 nM) | inhibition of SARS-CoV-2 cytopathic effect (833.33 nM) | inhibition of SARS-CoV-2 cytopathic effect (10000 nM)
21 | CC(C)(C)NCc1cc(Nc2ccnc3cc(Cl)ccc23)c2c(c1O)CCCC2 [naphthoquine-phosphate] | -1.58% | -2.22% | -0.22% | -0.36% | -5.14%
22 | C[C@@H]1NC(C)(C)CO[C@@]1(O)c1cccc(Cl)c1 [radafaxine] | -2.6% | 3.35% | 6.44% | 7.12% | -0.21%
23 | CCN(CCCc1ccccc1)CCCc1ccccc1 [alverine] | -0.33% | 1.03% | -0.23% | -0.58% | -0.57%
24 | CN(C(=O)c1ccc(F)cc1C(F)(F)F)C1CCN(c2nnc(-c3ccnn3C)c3ccccc23)CC1 [taladegib] | 0.16% | -6.09% | -5.17% | -5.9% | -5.54%
25 | c1ccc(-c2nc(CN3CCN(c4ncccn4)CC3)c[nH]2)cc1 | -2.28% | -0.03% | -3.72% | -0.79% | -1.23%
26 | O=C1CCCCCCCCCCCCCCO1 [oxacyclohexadecan-2-one] | -0.21% | 0.27% | 0.06% | 1.81% | -1.21%
27 | C[C@]12CCC(=O)C=C1[C@@H]1C[C@@H]1[C@H]1[C@@H]3[C@@H]4C[C@@H]4[C@@]4(CCC(=O)O4)[C@@]3(C)CC[C@@H]12 [drospirenone] | -10.6% | -1.07% | -3.16% | 0.94% | 5.09%
28 | CC(C)C[C@H](NC(=O)[C@H](Cc1ccccc1)NC(=O)c1cnccn1)B(O)O [bortezomib] | 1.7% | 11% | 32.8% (active) | 27.1% (active) | 12.7%
29 | CCCCCCN(CCCCCC)C(=O)Cc1c(-c2ccc(Cl)cc2)[nH]c2ccc(Cl)cc12 | 1.54% | 2.57% | -1.81% | -0.56% | -0.57%
30 | CC1=C(/C=C/C(C)=C/C=C/C(C)=C/C=O)C(C)(C)CCC1 [retinaldehyde] | -0.27% | 1.56% | 3.22% | 6.75% | 10.4%
31 | Clc1ccc(Nc2nnc(Cc3ccncc3)c3ccccc23)cc1 [vatalanib] | 0.19% | -1.32% | 0.29% | 3.79% | 1.06%
32 | CCCCn1ccc(N2CCC(c3ccccc3)CC2)c(Cl)c1=O | 1.82% | 3.38% | 1.99% | 1.64% | -5.17%
33 | c1ccc(-c2n[nH]c3c2oc2ccccc23)cc1 | -0.45% | -5.74% | 1% | 2.4% | -0.82%
34 | Nc1nccc2c1ncn2C1C=C(CO)C(O)C1O (stereo not given) [3-deazaneplanocin-A] | 0.46% | 1.89% | 3.16% | 5.38% | -3.44%
35 | Cc1ccc(C(=O)c2cc(O)c(O)c([N+](=O)[O-])c2)cc1 [tolcapone] | -5.06% | -3.82% | -4.1% | 0.66% | 1.15%
36 | CN(C)CCCNC(=O)c1ccc(-c2cc(O)c3ncccc3c2)cc1 | -1.74% | -0.41% | 1.01% | -0.72% | 6.05%
37 | NS(=O)(=O)c1cc2c(cc1Cl)NC(CC1CCCC1)NS2(=O)=O (stereo not given) [cyclopenthiazide] | 1.26% | 2.37% | -0.67% | -2.85% | -0.14%
38 | NCCNC(=O)c1ccc(Cl)cn1 [lazabemide] | 1.32% | -0.18% | -0.23% | -0.24% | 3.29%
39 | COC(=O)C1=CO[C@@H](O)[C@@H]2C(CO)=CC[C@H]12 [genipin] | -1.26% | 1% | 0.94% | -0.49% | -0.89%
40 | C[C@H]1[C@H](OC(=O)CCC(=O)O)O[C@@H]2O[C@@]3(C)CC[C@H]4[C@H](C)CC[C@@H]1[C@@]24OO3 [artesunate] | -1.31% | -0.87% | 1.57% | -1.37% | -11.7%
